Measurements published in the supplement of paper PMC6555819.

How the values were obtained:
Assay in all cases: PBM binding z-score (relative to random genomic background probes); higher = stronger binding; sequences stand for … in GC…GCGATTGACAGCGTAGAATGAAGG
[1] = test system: RARb homodimer (NR concentration 270 nM)
Procedure, shortened: (§1)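 Custom Agilent 4×180K protein-binding microarrays carried double-stranded probes. Their 34-nt variable regions held direct-repeat seeds, single-nucleotide variants, half-site ablations and random human genomic background sequences. Arrays were incubated 1 h with ligand-free nuclear receptor dimers in PBS pH 7.4, 2% milk, 0.02% Triton X-100, 1 mM DTT, 0.2 mg/mL BSA and 0.4 mg/ml salmon testes DNA. Antibodies against each partner (one per run) detected binding, and scanned fluorescence was regression-normalized. Binding z-scores use random background probes as reference.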

[2] = test system: RARg:RXRa (NR concentration 270 nM, RXRa partner concentration 90 nM)
Procedure, shortened: as §1

[3] = test system: RARg homodimer (NR concentration 270 nM)
Procedure, shortened: as §1

[4] = test system: RXRa DBDmut IVT, anti-RXR (DBD mutation: RXRa K156A/R161A, NR concentration 90 nM)
Procedure, shortened: as §1

[5] = test system: RXRa homodimer (NR concentration 180 nM)
Procedure, shortened: as §1

[6] = test system: THRa:RXRa (NR concentration 90 nM, RXRa partner concentration 90 nM)
Procedure, shortened: as §1

[7] = test system: THRa homodimer (NR concentration 90 nM)
Procedure, shortened: as §1

[8] = test system: VDR homodimer (NR concentration 270 nM)
Procedure, shortened: as §1

Sequence	PBM binding z-score [1]	PBM binding z-score [2]	PBM binding z-score [3]	PBM binding z-score [4]	PBM binding z-score [5]	PBM binding z-score [6]	PBM binding z-score [7]	PBM binding z-score [8]
GCAGACAGGTGAAACGCAGGTAACCCAGGGTGGC	0.0682	1.01	0.468	-1.51	0.96	1.52	-0.636	-1.22
AATACAGGGTCACTAGTCCAGAGTAGGTACGAAT	3.23	4.5	4.83	2.7	4.87	3.31	1.32	2.27
TCTAGTTGGTCAAAGGTGACACACTCGAAATGCG	2.21	2.9	1.95	1.03	3.06	1.7	0.635	0.44
CGAACTAGGTCAAGGACATTGAATCTCCGCACGC	3.12	3.91	4.46	1.62	2.91	3.16	2.43	1.13
CAAACTGGGTCAAGGTCAAAGTCGGTTTGTGCCA	4.97	5.77	6.18	3.04	5.91	4.27	3.47	4.24
AATACAGGGTCATCGTGGGCCAGAGTACGCACAG	3.78	5.59	4.97	3.19	6.45	4.44	1.46	3.9
CCTTACGGGTCACGAGATTATAGCACGACGAGCG	2.95	5.47	5.3	1.95	5.8	2.82	0.216	0.718
GCTATTAGTTGAAAGGTCAACCGAATGATTCTCG	5.01	6.07	5.57	1.88	7.11	3.83	1.41	2.06
TCTTGTAGATCAATAGAGGTTAAGATAGTGCGCT	1.21	0.947	0.501	0.749	1.75	2.51	-0.429	0.0861
CCTTACGGGTCACTCCAGGTTAAAGCATCGGAGT	3.23	4.68	4.54	1.13	4.65	5.26	0.483	1.41
CGAACCAGGTCATTGACAGGACAGTGAATAGTAA	2.5	4.94	4.22	3.22	3.57	3.31	1.84	1.8
GCATATAGGGAATACAAGGTGAAAGTCCGATTGT	0.509	0.203	0.249	0.292	0.268	3.15	0.78	-0.263
ATCGCTAGGTAAAGTTCAGTGAAAGATCGATAGA	2.03	1.75	1.86	0.79	1.03	0.617	-0.888	1.49
AGAATGAGGTTATACGTAGATCAGGTAAGAAAGT	1.16	1.68	1.19	1.81	2.31	2.39	1.01	0.844
TGAATGAGGTTAAAGATCAGCGAACGTGGCGTCG	0.498	2.34	1.26	1.56	3.59	2.39	0.17	0.749
TCAGACAGGTGAACGTAACTCAGGTACGCAGTCG	0.813	0.793	0.768	0.94	1.32	0.679	0.264	0.361
GCGACTGGGGCATAGCAGGTTACCATAAGGTTGG	1.04	0.402	0.629	-0.432	0.456	2.44	-0.122	-0.335
ACTAGTTGGTTAGCTGAGGTCACACACAATTCGG	4.12	3.62	3.42	1.62	3.95	4.7	5.36	3.78
CAAACTAGGTCAAGAGGTGAAAGTCCGCTTCCCG	4.18	5.62	5.36	1.5	4.52	3.58	1.67	0.973

Sequence	PBM binding z-score [1]	PBM binding z-score [2]	PBM binding z-score [3]	PBM binding z-score [4]	PBM binding z-score [5]	PBM binding z-score [6]	PBM binding z-score [7]	PBM binding z-score [8]
TGTCAAAGTCCAAAGGTAACGTAAGTATCCACAC	1.08	1.64	1.23	0.368	0.946	1.11	-0.182	0.0854
CCTATTAGTTGACCATAATGGCAACCGAAGCTCG	0.786	0.589	0.606	0.918	0.421	0.384	0.631	1.12
CCTTACGGGTCACTGAAAGGTTATAGCATTTGGA	4.08	6.85	4.86	1.54	5.63	3.44	0.371	1.14
CCTACTGGCCCATTCAGAGGTCATTGATCATATG	3.64	2.97	2.56	0.948	3.56	3.04	1.71	3.87
TGAATGAGCTTAAAGATCAGGGAACGTGGCGTCG	-0.993	-0.123	-0.307	-1.41	0.0598	-0.475	-0.628	-0.391
TCGAGTAGGTTACCAATGGGGCATACAGCTTTCT	0.633	1.41	0.627	0.223	1.01	0.248	-0.753	-0.212
TCTCGGAGGACACGGAGGTCAGAGCTTTCCAGAG	3.7	3.54	3.91	0.792	2.47	3.34	1.77	2
ATCTCTAGGTAACAAGTTCACTGAAAGAGAGGAC	2.61	2.27	2.04	1.69	1.87	2.12	1.03	3.99
GGAACGAGGGCAAGTAGATAGCAGAGTTTGATGG	1.26	1.3	1.91	1.7	0.888	0.882	-0.115	1.29
CGAACTAGGTCATCCAGGACAGTGATTACATTGA	1.77	4.03	5.13	2.49	3.37	3.68	2.14	2.32
CTCGAAAGGTCGGTTGAGGTGAGTATGCGGATAA	2.57	2.73	2.73	0.85	2.4	5.15	1.43	0.532
TCTCGCAGGACACGAAAGGTCAGAGCTCGACATC	4.29	4.42	4.47	1.05	4.07	3.42	0.878	0.759
AACGAAAGGTCGTGAGGTGAGTATACAGAAAGGC	3.14	4.62	3.99	1.68	5.2	3.55	1.33	0.812
CAAACTATGTCAAAGGTCAAAGTCGAGCCAACCA	5.04	7.01	6.39	1.75	8.43	3.81	1.14	2.88
CTACCAAGGTGAACTAGGTCGTTGATTACTATTC	1.98	1.45	1.42	0.925	1.49	2.82	1.68	0.82
CGTCCAAGGTCAAAGGTCTGTGAAGAGATGACGG	4.1	6.32	6.12	4.3	6.84	4.04	2.11	3.09
GCGACTGGGGCATCACCAGGTTACCATAACTTAA	0.954	0.961	0.521	-0.237	0.427	1.92	0.551	-0.267
CATACAGGGTCAGCTAGGCCAGAGTAGGGACGGC	3.14	4.44	4.26	1.44	4.42	3.1	0.753	1.32
ATTAGTTGGTCAGCTGAGGTCACACACAATTCGG	4.56	4.39	4.28	1.58	4.35	5.05	5.22	4.18

Sequence	PBM binding z-score [1]	PBM binding z-score [2]	PBM binding z-score [3]	PBM binding z-score [4]	PBM binding z-score [5]	PBM binding z-score [6]	PBM binding z-score [7]	PBM binding z-score [8]
ACCTCTAGGTAACAAGTTCAGTGAAAGAGAGGAC	1.85	1.11	1.08	0.979	0.678	1.21	0.425	2.2
CGTCCATGGTCAAAGGTCAGTGAAGAGATGACGG	4.5	5.6	5.53	0.569	5.87	2.73	-0.0105	0.771
TATCGGAGGACACGAAAGGTCAGAGCTCGACATC	5.03	4.79	5.31	0.361	4.07	3.95	1.59	1.67
CCGACTAGGGCAAGGTTACCATAACGCACAGCCA	1.42	1.33	1.66	0.121	1.08	1.23	0.242	0.0806
CCTACTGGGCCATCAGGTCATTCATATCAACGTT	2.53	1.94	1.92	0.469	1.3	3.03	3.02	2.34
GATACAGGGTCAAGTCCAGAGTACGCGTATTGAT	3.68	5.8	5.41	3.08	6.06	3.68	1.22	3.51
CCGAGTAGGTTATGGGCCATTCAGGCAACGGTGA	0.655	0.305	0.328	-0.165	0.5	0.298	0.0929	-0.0394
TCTATAAGTTGATTAGGGCAACCGAAACAGCGGA	0.772	0.61	0.741	1.23	0.5	1.11	0.212	0.543
ACTAGCAGGCCAAGGGTCACTCGAGATTAGTCCG	3.75	3.93	4.02	0.801	4.28	2.45	0.0934	1.06
GCTGCTAGGTCAACTGATGGTCAGCTCAAGCTCG	3.67	5.5	5.38	1.62	2.96	3.09	1.25	0.00206
ATATGTAGGTTCAGGGTCATTCAGGTTGGTTCGC	3.58	4.1	3.01	3.37	5.25	3.92	3.36	6.06
GCTAGCAGGCCATTTGGGGCACTCAATGACGGGC	-0.0146	-0.154	0.3	-0.299	-0.112	0.771	-0.695	-0.274
CCGACTGGGGCAAAGGTTACCCTACTCAGTACGA	1.96	3.01	1.49	-0.029	3.13	1.72	0.249	0.136
TTACCAAGGTGAAAGGTCGTGGATGCACGCCTTG	2.98	5.09	2.53	0.256	6.85	3.45	0.939	0.435
TCTTGTAGATCAAGCAGGTCAAGAAAGCCTGAGT	2.28	1.43	1.35	0.714	1.66	2.01	0.223	0.53
GCTGCTAGGTCAGGTCGGTCAGCTAACGGGTACG	3.44	3.03	4.28	0.46	1.23	2.48	0.932	0.733
TCTAGCAGGCCAGAGGGTCACTCATGAGGTACGG	2.62	2.59	2.22	-0.0474	2.55	1.59	-0.102	0.736
AAATGTAGGTTACATCCGGGTCATTCAGGCTATG	2.82	3.7	2	1.3	3.08	3.67	2.22	3.16
